Reference: PubChem BioAssay (NCATS)
Results filed as inconclusive are left out. Active and inactive are the calls of the source. Calls follow the shape of the dose curve; as a rule, active = well fitted curve in the direction sought with a large enough effect; inconclusive = small, poorly fitted or top-dose-only effect, or another doubt; inactive = no such curve, though single readings can be large; an effect the other way counts as inactive or inconclusive.

How the values were obtained:
[1] = Quantitative High-Throughput drug screen in 47 multiple myeloma cell lines against the NCATS MIPE library collection: ARD_JJKsccE7 cell viability assay (AID 1918929; also: potency is read from the fitted curve at half-maximal effect)
How it was run: (§1)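 Viability readout: CellTiter-Glo luminescence following 5 min room-temperature incubation with reagent. Prior exposure: 48 h, 37C, humidified 5% CO2, 500 cells per well.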

[2] = Quantitative High-Throughput drug screen in 47 multiple myeloma cell lines against the NCATS MIPE library collection: KMM1_JCRB cell viability assay (AID 1918960); also: nearly all actives have a fitted effect of over 30% in size; also: potency is read from the fitted curve at half-maximal effect;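 as to viability (% of DMSO): 100% = DMSO-treated cells and 0% = medium-only wells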
How it was run: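 CellTiter-Glo luminescence after 48 h exposure gives viability, scaled between DMSO-only (100%) and media-only (0%) controls. Library compounds are pinned onto 500 myeloma cells per well, incubated at 37C with 5% CO2.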

[3] = Quantitative High-Throughput drug screen in 47 multiple myeloma cell lines against the NCATS MIPE library collection: JIM3_ECACC cell viability assay (AID 1918963; also: nearly all actives have a fitted effect of over 35% in size; also: potency is read from the fitted curve at half-maximal effect)
How it was run: (§2)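 Myeloma cells (500 per well) were exposed to MIPE 4.0 compounds by pin transfer and incubated 48 hours at 37C, 5% CO2. Viability was read as ATP by CellTiter-Glo luminescence, normalised to DMSO (100%) and media-only (0%) wells.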

[4] = Quantitative High-Throughput drug screen in 47 multiple myeloma cell lines against the NCATS MIPE library collection: INA6_PLB cell viability assay (AID 1918965; also: nearly all actives have a fitted effect of over 55% in size; also: potency is read from the fitted curve at half-maximal effect)
How it was run: (§3)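 CellTiter-Glo ATP luminescence gave viability after 48 h compound treatment at 37C of 500 multiple myeloma cells per well. Normalisation used DMSO-only wells as 100% and media-only wells as 0% viability; primary qHTS of approved and investigational drugs.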

[5] = Quantitative High-Throughput drug screen in 47 multiple myeloma cell lines against the NCATS MIPE library collection: H1112_PLB cell viability assay (AID 1918967; also: nearly all actives have a fitted effect of over 30% in size; also: potency is read from the fitted curve at half-maximal effect)
How it was run: as §1

[6] = Quantitative High-Throughput drug screen in 47 multiple myeloma cell lines against the NCATS MIPE library collection: KMS12PE_JCRB cell viability assay (AID 1918972); also: nearly all actives have a fitted effect of over 30% in size; also: potency is read from the fitted curve at half-maximal effect
How it was run: as §3

[7] = Quantitative High-Throughput drug screen in 47 multiple myeloma cell lines against the NCATS MIPE library collection: KMS26_JCRB cell viability assay (AID 1918975); also: nearly all actives have a fitted effect of over 45% in size; also: potency is read from the fitted curve at half-maximal effect
How it was run: (§4)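 Inhibition of cell viability is measured here. Each line was plated at 500 cells per well, treated with MIPE 4.0 drugs, kept 48 hours at 37C, then assayed for ATP content by CellTiter-Glo luminescence.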

[8] = Quantitative High-Throughput drug screen in 47 multiple myeloma cell lines against the NCATS MIPE library collection: MMM1_PLB cell viability assay (AID 1918976); also: nearly all actives have a fitted effect of over 35% in size; also: potency is read from the fitted curve at half-maximal effect
How it was run: (§5)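 ATP-based CellTiter-Glo luminescence after 48 h drug exposure (37 °C, 5% CO2) of 500 myeloma cells per well. DMSO-only wells set 100% viability, media-only wells 0%; MIPE 4.0 library added by pin tool.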

[9] = Quantitative High-Throughput drug screen in 47 multiple myeloma cell lines against the NCATS MIPE library collection: NCIH929_DSMZ cell viability assay (AID 1918978); also: nearly all actives have a fitted effect of over 35% in size; also: potency is read from the fitted curve at half-maximal effect
How it was run: as §5

[10] = Quantitative High-Throughput drug screen in 47 multiple myeloma cell lines against the NCATS MIPE library collection: JIM1_ECACC cell viability assay (AID 1918964; also: potency is read from the fitted curve at half-maximal effect)
How it was run: as §1

[11] = Quantitative High-Throughput drug screen in 47 multiple myeloma cell lines against the NCATS MIPE library collection: Karpas25_ECACC cell viability assay (AID 1918968; also: nearly all actives have a fitted effect of over 35% in size; also: potency is read from the fitted curve at half-maximal effect)
How it was run: as §1

[12] = Quantitative High-Throughput drug screen in 47 multiple myeloma cell lines against the NCATS MIPE library collection: Karpas620_DSMZ cell viability assay (AID 1918959); also: nearly all actives have a fitted effect of over 30% in size; also: potency is read from the fitted curve at half-maximal effect
How it was run: as §2

[13] = Quantitative High-Throughput drug screen in 47 multiple myeloma cell lines against the NCATS MIPE library collection: KHM11_PLB cell viability assay (AID 1918962); also: nearly all actives have a fitted effect of over 35% in size; also: potency is read from the fitted curve at half-maximal effect
How it was run: as §2

[14] = Quantitative High-Throughput drug screen in 47 multiple myeloma cell lines against the NCATS MIPE library collection: KMS12BM_JCRB cell viability assay (AID 1918971); also: nearly all actives have a fitted effect of over 35% in size; also: potency is read from the fitted curve at half-maximal effect
How it was run: as §4

[15] = Quantitative High-Throughput drug screen in 47 multiple myeloma cell lines against the NCATS MIPE library collection: JJN3_DSMZ cell viability assay (AID 1918966; also: nearly all actives have a fitted effect of over 50% in size; also: potency is read from the fitted curve at half-maximal effect)
How it was run: as §1

[16] = Quantitative High-Throughput drug screen in 47 multiple myeloma cell lines against the NCATS MIPE library collection: Karpas417_ECACC cell viability assay (AID 1918961); details: Karpas417 myeloma viability, CellTiter-Glo ATP luminescence, 48 h; viability (% of DMSO): at 45.8 µM (top of the series)
How it was run: as §3

[17] = Quantitative High-Throughput drug screen in 47 multiple myeloma cell lines against the NCATS MIPE library collection: KMS27_JCRB cell viability assay (AID 1918970); also: nearly all actives have a fitted effect of over 30% in size; also: potency is read from the fitted curve at half-maximal effect
How it was run: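 Luminescent ATP read-out (CellTiter-Glo, 5 min at room temperature) after 48 h compound exposure of 500 KMS27_JCRB cells per well; DMSO wells define full viability and media-only wells zero.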

[18] = Quantitative High-Throughput drug screen in 47 multiple myeloma cell lines against the NCATS MIPE library collection: KMS21BM_JCRB cell viability assay (AID 1918974); details: ATP luminescence, 48 h; viability: at 45.8 µM (top of the series) unless noted
How it was run: as §1

[19] = Quantitative High-Throughput drug screen in 47 multiple myeloma cell lines against the NCATS MIPE library collection: MOLP8_DSMZ cell viability assay (AID 1918977); also: nearly all actives have a fitted effect of over 45% in size
How it was run: as §5

[20] = Quantitative High-Throughput drug screen in 47 multiple myeloma cell lines against the NCATS MIPE library collection: KMS20_JCRB cell viability assay (AID 1918973); also: nearly all actives have a fitted effect of over 45% in size; also: potency is read from the fitted curve at half-maximal effect
How it was run: as §1

CC(=O)NC[C@H]1CN(c2ccc(N3CCOCC3)c(F)c2)C(=O)O1
active: Potency [8] 4.69 µM
inactive: Potency [1] | Potency [2] | Potency [3] | Potency [4] | Potency [5] | Potency [6] | Potency [7] | Potency [9]

CC1(C)CCC(C)(C)c2cc(NC(=O)c3ccc(C(=O)O)cc3)ccc21
inactive: Potency [10]
active: Potency [1] 13.2 µM | Potency [4] 18.7 µM | Potency [5] 10.5 µM | Potency [11] 20.9 µM | Potency [6] 20.9 µM | Potency [9] 14.8 µM

CN1C(C(=O)Nc2ccccn2)=C(O)c2sccc2S1(=O)=O
inactive: Potency [12] | Potency [2] | Potency [13] | Potency [3] | Potency [10] | Potency [5] | Potency [11] | Potency [6] | Potency [7] | Potency [9]
active: Potency [8] 2.35 µM

CCCOc1ccc2nc(NC(=O)OC)[nH]c2c1
active: Potency [1] 0.001 µM | Potency [3] 0.0066 µM | Potency [4] 0.0105 µM | Potency [11] 0.105 µM | Potency [14] 0.0066 µM | Potency [7] 1.05 µM | Potency [8] 1.32 µM | Potency [9] 1.48 µM

O=Nc1c(-c2c(O)[nH]c3cc(Br)ccc23)[nH]c2ccccc12
active: Potency [12] 8.33 µM | Potency [2] 5.26 µM | Potency [13] 4.69 µM | Potency [3] 5.26 µM | Potency [10] 1.32 µM | Potency [4] 0.526 µM | Potency [15] 18.7 µM | Potency [5] 10.5 µM | Potency [11] 5.26 µM | Potency [14] 16.6 µM | Potency [6] 1.18 µM | Potency [7] 18.7 µM | Potency [8] 20.9 µM | Potency [9] 2.64 µM

CC(S)C(=O)NCC(=O)O (stereo not drawn)
inactive: Potency [16] | Potency [3] | Potency [10] | Potency [17] | Potency [6] | Potency [9]
active: Potency [1] 2.64 µM | Potency [11] 1.87 µM

O=C(O)c1cc(=O)c2c(OCC(O)COc3cccc4oc(C(=O)O)cc(=O)c34)cccc2o1
inactive: Potency [1] | Potency [2] | Potency [3] | Potency [5] | Potency [11] | Potency [9]

CC(C)[C@H](N)C(=O)OCCOCn1cnc2c(=O)[nH]c(N)nc21
active: Potency [6] 23.5 µM
inactive: Potency [1] | Potency [3] | Potency [5] | Potency [11] | Potency [7] | Potency [8] | Potency [9]

Cc1cc2c(s1)Nc1ccccc1N=C2N1CCN(C)CC1
inactive: Potency [12] | Potency [2] | Potency [16] | Potency [3] | Potency [10] | Potency [5] | Potency [17] | Potency [6] | Potency [7] | Potency [9]
active: Potency [11] 3.32 µM

O=C(OC1C[C@H]2CC[C@@H](C1)[N+]21CCCC1)C(O)(c1ccccc1)c1ccccc1 (stereo partly drawn)
inactive: Potency [12] | Potency [2] | Potency [13] | Potency [3] | Potency [10] | Potency [5] | Potency [11] | Potency [17] | Potency [14] | Potency [6] | Potency [18] | Potency [7] | Potency [19] | Potency [9]

Cc1ccc(S(=O)(=O)NC(=O)NN2CC3CCCC3C2)cc1 (stereo not drawn)
active: Potency [1] 26.4 µM | Potency [2] 23.5 µM | Potency [3] 23.5 µM | Potency [4] 20.9 µM | Potency [11] 26.4 µM | Potency [17] 20.9 µM | Potency [6] 26.4 µM | Potency [20] 10.5 µM

CCCCC(CC)COC(=O)C(C#N)=C(c1ccccc1)c1ccccc1 (stereo not drawn)
inactive: Potency [12] | Potency [2] | Potency [13] | Potency [3] | Potency [10] | Potency [5] | Potency [11] | Potency [6] | Potency [7] | Potency [9]
active: viability (% of DMSO) [16] 94.7% | Potency [4] 9.35 µM

CCOC(=O)C1=C[C@@H](OC(CC)CC)[C@H](NC(C)=O)[C@@H](N)C1
inactive: Potency [1] | Potency [3] | Potency [4] | Potency [5] | Potency [11] | Potency [17] | Potency [6] | Potency [7] | Potency [9]

OC(CN1CCN(c2cccc(Cl)c2)CC1)C(c1ccccc1)c1ccccc1 (stereo not drawn)
inactive: Potency [1] | Potency [2] | Potency [3] | Potency [9]

CCCCc1ccc2nc(NC(=O)OC)[nH]c2c1
active: Potency [1] 0.0093 µM | Potency [4] 0.001 µM | Potency [11] 0.0235 µM | Potency [14] 0.0093 µM | Potency [6] 0.0047 µM | Potency [7] 1.48 µM | Potency [8] 3.32 µM | Potency [9] 0.935 µM

Cc1nccn1CC1CCc2c(c3ccccc3n2C)C1=O (stereo not drawn)
inactive: Potency [1] | Potency [2] | Potency [15] | Potency [17]
active: Potency [9] 26.4 µM

CC(C)Oc1ccc2c(=O)c(-c3ccccc3)coc2c1
inactive: Potency [1] | Potency [13] | Potency [3] | Potency [10] | Potency [5] | Potency [17] | Potency [9]
active: viability [18] 387% | Potency [8] 18.7 µM

COC(=O)C1=C(C)NC(C)=C(C(=O)OCCCN2CCC(c3ccccc3)(c3ccccc3)CC2)C1c1cccc([N+](=O)[O-])c1 (stereo not drawn)
inactive: Potency [1] | Potency [13] | Potency [3] | Potency [5] | Potency [17] | Potency [6] | Potency [20] | Potency [9]

O=C(NC(Cc1cc(=O)[nH]c2ccccc12)C(=O)O)c1ccc(Cl)cc1 (stereo not drawn)
inactive: Potency [1] | Potency [16] | Potency [5] | Potency [17] | Potency [14] | Potency [9]
active: Potency [15] 9.35 µM | Potency [8] 9.35 µM

CC(C)c1nc(CN(C)C(=O)N[C@H](C(=O)N[C@@H](Cc2ccccc2)C[C@H](O)[C@H](Cc2ccccc2)NC(=O)OCc2cncs2)C(C)C)cs1
active: Potency [14] 4.69 µM
inactive: Potency [12] | Potency [2] | Potency [16] | Potency [17] | Potency [6]
